We go through 13 compounds from PubChem BioAssay (NCI).

Each structure is given as a SMILES string. The panel holds about 83,000 compounds, 20% with a hit somewhere; the sample as a whole holds those more often.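 Activity criterion: percent growth below 10, measured after cells in 96-well plates were exposed to a single compound concentration for 48 hours.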 Unmarked numbers belong to inactive results. Activity calls are given as the source filed them.

Holding throughout (test): NCI-60 one-dose screen, 48 h (100 = growth as untreated, 0 = no growth, -100 = all killed)
Holding throughout (conditions): 10 µM unless noted

The test system of assay [1] is NCI-H23 lung.
Assay [2] concerns NCI-H226 lung.
For assay [3], the system named is NCI-H322M lung.
For assay [4], the system named is HOP-62 NSCLC.
For assay [5], the system named is NCI-H460 lung.
For assay [6], the system named is HOP-92 NSCLC.
Assay [7] concerns NCI-H522 lung.
Assay [8] relates to A549/ATCC NSCLC.
The test system of assay [9] is 786-0 renal.
Assay [10] has as its system COLO 205 colon.

`CCNS(=O)(=O)c1ncnc2nc[nH]c12`: the growth was 97.1% in [1]; 120% in assay [2]; 111% in assay [3]; 105% in assay [4]; 104% in assay [5]; 98.6% in assay [6]. The growth in assay [7] is 88.5%; in [8], 119%; in assay [9], 104%; in [10] it was 112%.

For the compound `CS(CCCCN=C=S)=NC(=O)c1c(F)c(F)c(F)c(F)c1F` (stereo not given), the growth in assay [1] is 80.6%; in assay [2], 99.6%; in assay [3] it was 85.6%; in assay [4] it was 109%; in assay [5], 65.5%; in [6] it was 80.8%. In addition, the growth in assay [7] is 20.6%; in assay [8], 79.6%; in assay [9], 94.3%; in assay [10], 61.4%.

For the compound `CC(C)[C@@H]1CC[C@]2(C(=O)NCCCCN=C(N)N)CC[C@]3(C)[C@H](CC[C@@H]4[C@@]5(C)CCC(=O)C(C)(C)[C@@H]5CC[C@]43C)[C@@H]12`, the growth is 69.3% in [1]; 84.1% in [2]; 73.8% in assay [3]; 72.6% in assay [4]; 58.9% in assay [5]; 57.6% in [6]. The growth was 19.5% in [7], 80.9% in assay [8], 70.7% in [9] and 2.37% (active) in assay [10].

For the compound `O=C(CO[N+](=O)[O-])Nc1ccc(C(=O)/C=C/c2ccc(Cl)cc2)cc1`, the growth in assay [1] is 5.49% (active); in assay [2] it was 81.7%; in [3], 71.5%; in assay [4], 94.1%; in assay [5], 84.9%; in assay [6], 66.8%. Further, the growth in [7] was 38.7%; in assay [8], 67.6%; in assay [9], 75%; in assay [10] it was 36.1%.

`COc1nc2c(cc1S(=O)(=O)c1ccccc1)CCc1c-2cnn1-c1ccc(Cl)cc1`: the growth in assay [1] is 89.5%; in assay [2], 92.1%; in assay [3], 101%; in [4], 86.5%; in assay [5] it was 99.2%; in [6], 80.3%. Further, the growth in [7] is 81.1%; in [8], 95.4%; in [9] it was 79.5%; in [10], 118%.

For the compound `O=C(C[C@@H](C(=O)NCc1cccc(C(F)(F)F)c1)N1C(=O)[C@@H](N2C(=O)OC[C@@H]2c2ccccc2)[C@H]1/C=C/c1ccccc1)NC1CCN(Cc2ccccc2)CC1`, the growth in assay [1] was 36.2%; in assay [2], 88.6%; in assay [3], 73.1%; in [4] it was 72.7%; in assay [5], 13.1%; in assay [6], 76.7%. Further, the growth in [7] was 33.8%; in assay [8], 53.5%; in assay [9] it was 76.3%; in [10], 45.7%.

Turning to `O=C1C(Cl)=C(Cl)C(=O)c2c1nc1n2CCCC1`, the growth in assay [1] was 74.3%; in assay [2], 109%; in assay [3], 52.7%; in [4], 97.1%; in assay [5], 39.9%; in assay [6], 102%. The growth in [7] is 85.2%; in assay [8] it was 98.4%; in [9], 94.7%; in [10] it was 5.79% (active).

As for `CC(=O)C1=C(O)C=C2Oc3c(C(=O)/C=C/c4ccccc4)c(O)c(C)c(O)c3[C@]2(C)C1=O`, the growth was 42.4% in assay [1]; 53.9% in assay [2]; 31.5% in assay [3]; 37.3% in [4]; 40.9% in assay [5]; 15.5% in [6]. The growth in [7] is 21.6%; in [8], 15%; in assay [9] it was 30.7%; in assay [10] it was 40.4%.

For the compound `COc1cc(OC)c(/C=C/S(=O)(=O)Cc2cnc(OC)c(N)c2)c(OC)c1`, the growth was 30.8% in assay [1]; 64.3% in assay [2]; 33.2% in [3]; 23.8% in [4]; 9.05% (active) in assay [5]; 85.9% in [6]. The growth in assay [7] is -2.15% (active); in [8], 9.4% (active); in assay [9], 16.2%; in assay [10], -49.2% (active).

With `COc1ccc(-c2cc(/C=C3\C(=O)Nc4ccc(Cl)cc43)[nH]n2)cc1`, the growth in assay [1] is 63.1%; in assay [2], 75.7%; in assay [3], 77.3%; in [4], 55.5%; in assay [5], 37%; in assay [6], 80.7%. In addition, the growth in assay [7] is 9.37% (active); in [8], 35.7%; in [9], 82.3%; in [10], 37%.

In the case of `CC1(C)CC(=O)C(c2c(-c3ccccc3)[nH]c3[nH]c(=S)[nH]c(=O)c23)=C(O)C1`, the growth in assay [1] is 110%; in [2], 108%; in [3] it was 102%; in assay [4], 112%; in [5] it was 117%; in [6], 84.7%. In addition, the growth in assay [7] is 107%; in assay [8], 89.8%; in assay [9] it was 104%; in [10], 119%.

For the compound `COc1ccc(/C=c2/c(=O)[nH]c3nc4sc(C)c(C)c4c(=O)n23)cc1`, the growth was 90.7% in assay [1]; 94% in assay [2]; 98.7% in [3]; 100% in assay [4]; 88.3% in [5]; 92.6% in assay [6]. Also, the growth was 74.4% in assay [7], 79.7% in assay [8], 88.1% in [9] and 111% in assay [10].

For the compound `COc1cccc(/C=C2/C(=O)N(Cc3ccco3)SC2=S)c1OC`, the growth in [1] was 108%; in [2], 101%; in [3], 98.7%; in assay [4], 105%; in [5], 102%; in assay [6], 93%. In addition, the growth was 83.7% in assay [7], 100% in assay [8], 101% in [9] and 111% in assay [10].
